Experimental data reported in PubChem BioAssay (Tox21).
Where “and” joins values, the source holds several entries; their conditions need not be identical. Identical values can stand only once. A number with no mark means an inactive call. Records with an inconclusive call do not appear. A call without a number means that no potency is given here. Calls of active or inactive are those of the source. Calls come from the whole dose curve; as a rule, active = well fitted curve in the direction sought with a large enough effect in the repeat runs; inconclusive = weak or mixed curves; inactive = no such curve, though single readings can be large; an effect the other way counts as inactive or inconclusive.

Assays:
[1] = Caspase-3/7 induction in HepG2 cells by small molecules, qHTS assay (AID 1346978); note: nearly all actives have a fitted effect of over 15% in size; note: potency is the fitted concentration of half-maximal effect
Summary of the method: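 Caspase-3/7 induction was measured by Caspase-Glo 3/7 luminescence (30 min, room temperature) after a 17 hr compound exposure of wild-type HepG2 cells seeded at 2,000 per well and pre-incubated 5 hr.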

[2] = Caspase-3/7 induction in CHO-K1 cells by small molecules, qHTS cell viability counter screen (AID 1346979); note: potency is the fitted concentration of half-maximal effect; nearly all actives have a fitted effect of over 35% in size
Summary of the method: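 Viability readout by fluorescence (CellTiter-Fluor) on wild-type CHO-K1 cells exposed for 16hr at 37C and 5% CO2 to compounds delivered in DMSO; reagent incubated 1hr before reading.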

[3] = molecular target: Nuclear receptor subfamily 1 group I member 2 (Homo sapiens) (UniProt O75469); test: Human pregnane X receptor (PXR) small molecule agonists, qHTS assay (AID 1346982); note: nearly all actives have a fitted effect of over 35% in size; note: potency is the fitted concentration of half-maximal effect
Summary of the method: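 HepG2 PXR-Luc reporter line, 5% charcoal-stripped FBS; 5 hr pre-incubation, compound (DMSO) 24 hr at 37 C/5% CO2; ONE-Glo 30 min RT; luminescence read-out.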

[4] = molecular target: Cytochrome P450 2D6 (Homo sapiens) (UniProt P10635); test: Cytochrome P450 Family 2 Subfamily D Member 6 (CYP2D6) small molecule antagonists: luciferase reporter qHTS assay (AID 1671196); note: potency is the fitted concentration of half-maximal effect; nearly all actives have a fitted effect of over 50% in size
Summary of the method: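 Luminogenic proluciferin substrate, CYP2D6 enzyme; 10 min RT preincubation with compound, NADPH regeneration system added, 1 h RT. Stop/detection reagent, 20 min RT, luminescence read (RLU). Signal proportional to CYP activity.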

[5] = molecular target: Nuclear receptor subfamily 1 group I member 2 (Rattus norvegicus) (UniProt Q9R1A7); test: Rat pregnane X receptor (rPXR) activation by small molecules, qHTS assay (AID 1346983); conditions: rPXR luciferase reporter cells, One-Glo luminescence, 24 h; max activation: stronger effect = higher value; note: nearly all actives have a fitted effect of over 20% in size; note: potency is the fitted concentration of half-maximal effect
Summary of the method: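 Luminescent readout (One-Glo luciferase, 30 min room temperature) followed 24 hr compound treatment at 37 C of rPXR cells plated 2,000 per well and preincubated 5hr; qHTS format with compounds delivered in DMSO.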

[6] = molecular target: Nuclear receptor subfamily 1 group I member 2 (Homo sapiens) (UniProt O75469); test: CYP3A4 induction through human pregnane X receptor (PXR) by small molecules, qHTS assay (AID 1346984); note: nearly all actives have a fitted effect of over 40% in size; note: potency is the fitted concentration of half-maximal effect
Summary of the method: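 HepG2-derived DPX-2 line carrying PXR plus a CYP3A4-promoter luciferase reporter; cells plated 5 hr, compound-exposed 24 hr at 37C. CYP3A4 activity probed with 3uM (final) Luciferin-IPA for 3hr, then luciferase read after One-Glo.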

[7] = molecular target: Nuclear receptor subfamily 1 group I member 2 (Homo sapiens) (UniProt O75469); test: Human pregnane X receptor (PXR) activation by small molecules, qHTS assay (AID 1346985); note: nearly all actives have a fitted effect of over 40% in size; note: potency is the fitted concentration of half-maximal effect
Summary of the method: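 DPX-2 cells (HepG2 co-transfected with a PXR response element and a CYP3A4-promoter luciferase construct) were seeded at 2,000 per well, rested 5 hr at 37C, then exposed to DMSO-dissolved compounds for 24 hr. Activation was read as luciferase luminescence.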

[8] = Caspase-3/7 induction in CHO-K1 cells by small molecules, qHTS assay (AID 1346980); note: nearly all actives have a fitted effect of over 15% in size
Summary of the method: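 Luminescent Caspase-Glo 3/7 read (30min, room temperature) quantified apoptosis induction. Cells were wild-type CHO-K1, treated with compound for 17hr at 37 C and 5% CO2.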

[9] = Caspase-3/7 induction in HepG2 cells by small molecules, qHTS cell viability counter screen (AID 1346981); note: nearly all actives have a fitted effect of over 30% in size; note: potency is the fitted concentration of half-maximal effect
Summary of the method: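 Fluorescence read-out of live-cell protease activity (CellTiter-Fluor) after 1 hr with reagent. This was measured in the same wells as the caspase-3/7 luminescence, on HepG2 cells exposed to DMSO-dissolved compounds for 16 hr at 37 C.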

Chain of Cytochrome P450 2D6 (Homo sapiens) (P10635 whole entry, looked up): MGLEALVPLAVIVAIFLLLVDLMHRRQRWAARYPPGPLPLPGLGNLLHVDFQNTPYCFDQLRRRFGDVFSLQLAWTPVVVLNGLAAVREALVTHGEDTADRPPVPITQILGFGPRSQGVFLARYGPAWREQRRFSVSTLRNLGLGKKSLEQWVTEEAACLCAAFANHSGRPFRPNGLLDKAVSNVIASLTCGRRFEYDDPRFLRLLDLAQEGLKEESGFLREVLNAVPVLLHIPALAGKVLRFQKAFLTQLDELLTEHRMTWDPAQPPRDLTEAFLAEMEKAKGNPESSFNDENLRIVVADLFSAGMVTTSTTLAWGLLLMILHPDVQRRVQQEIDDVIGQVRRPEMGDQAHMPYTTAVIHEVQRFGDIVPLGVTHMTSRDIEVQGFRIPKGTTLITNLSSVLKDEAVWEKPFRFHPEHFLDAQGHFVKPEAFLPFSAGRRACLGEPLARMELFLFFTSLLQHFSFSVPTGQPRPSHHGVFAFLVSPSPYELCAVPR
Chain of Nuclear receptor subfamily 1 group I member 2 (Rattus norvegicus) (Q9R1A7 whole entry, looked up): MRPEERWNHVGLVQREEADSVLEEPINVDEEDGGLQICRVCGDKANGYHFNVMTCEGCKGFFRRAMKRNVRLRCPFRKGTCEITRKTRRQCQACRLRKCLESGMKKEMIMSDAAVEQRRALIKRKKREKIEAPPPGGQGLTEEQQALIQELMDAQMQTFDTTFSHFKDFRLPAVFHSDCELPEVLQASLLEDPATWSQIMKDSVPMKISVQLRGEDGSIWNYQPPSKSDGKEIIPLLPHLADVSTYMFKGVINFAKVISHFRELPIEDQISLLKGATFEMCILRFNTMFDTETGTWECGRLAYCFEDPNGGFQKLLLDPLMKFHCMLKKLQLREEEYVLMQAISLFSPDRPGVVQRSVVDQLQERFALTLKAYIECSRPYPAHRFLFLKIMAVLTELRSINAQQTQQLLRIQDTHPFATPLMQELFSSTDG
Chain of Nuclear receptor subfamily 1 group I member 2 (Homo sapiens) (O75469 whole entry, looked up): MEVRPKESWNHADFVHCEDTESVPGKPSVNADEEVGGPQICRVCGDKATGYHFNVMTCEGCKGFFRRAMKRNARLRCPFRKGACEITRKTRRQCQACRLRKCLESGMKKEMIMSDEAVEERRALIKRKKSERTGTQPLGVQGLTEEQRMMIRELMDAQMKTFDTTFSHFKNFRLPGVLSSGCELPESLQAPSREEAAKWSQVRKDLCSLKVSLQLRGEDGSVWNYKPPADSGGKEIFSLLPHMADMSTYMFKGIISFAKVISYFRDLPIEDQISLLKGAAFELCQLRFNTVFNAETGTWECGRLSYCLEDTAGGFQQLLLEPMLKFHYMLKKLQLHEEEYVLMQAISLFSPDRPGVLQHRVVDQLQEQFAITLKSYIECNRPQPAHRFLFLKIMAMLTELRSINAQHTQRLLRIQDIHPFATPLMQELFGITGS

Compound: S=c1[nH]c2ccccc2s1
- Potency [1]: inactive
- Potency [2]: 64.8 µM (active)
- Potency [3]: 30.6 µM (active)
- Potency [4]: 39.9 µM (active)

Compound: CC[C@@]1(O)C(=O)OCc2c1cc1n(c2=O)Cc2cc3c(CN(C)C)c(O)ccc3nc2-1
- Potency [1]: 4.22 µM (active)
- Potency [3]: inactive
- max activation [5]: -5.54%
- Potency [6]: inactive
- Potency [7]: inactive

Compound: OCCN(CCO)c1nc(N2CCCCC2)c2nc(N(CCO)CCO)nc(N3CCCCC3)c2n1
- Potency [1]: inactive
- Potency [8]: inactive
- Potency [4]: 9.77 µM (active)

Compound: COc1cccc(N)c1
- Potency [1]: inactive
- Potency [8]: inactive
- Potency [9]: inactive

Compound: CCCC(=O)OC[C@@H](OC(=O)CCC)[C@@H](OC(=O)CCC)[C@H](Cn1c2nc(=O)[nH]c(=O)c-2nc2cc(C)c(C)cc21)OC(=O)CCC
- Potency [1]: inactive
- Potency [8]: inactive
- Potency [6]: inactive
- Potency [7]: inactive
- Potency [4]: 8.71 µM (active)

Compound: Cc1ccc(-n2nc(C(C)(C)C)cc2NC(=O)Nc2ccc(OCCN3CCOCC3)c3ccccc23)cc1
- Potency [1]: inactive
- Potency [8]: inactive
- Potency [9]: inactive
- Potency [3]: 23.7 µM (active)
- Potency [4]: 15.5 µM (active)

Compound: CCC(CN)=C(c1ccccc1)c1ccccc1
- Potency [1]: inactive
- Potency [8]: inactive
- Potency [9]: inactive
- Potency [4]: 4.36 µM (active)

Compound: O=CC=C(c1ccccc1)c1ccccc1
- Potency [1]: inactive
- Potency [2]: 54.9 µM (active)
- Potency [3]: 69.1 µM (active)

Compound: CCCC1O[C@@H]2C[C@H]3[C@@H]4CCC5=CC(=O)C=C[C@]5(C)[C@H]4[C@@H](O)C[C@]3(C)[C@]2(C(=O)CO)O1 (stereo partly drawn)
- Potency [1]: inactive
- Potency [2]: 61.2 µM (active) and 61.1 µM (active)
- Potency [8]: inactive
- Potency [5]: 12.6 µM (active)

Compound: CSc1ccc2c(c1)C(N1CCN(C)CC1)Cc1ccccc1S2 (stereo not drawn)
- Potency [2]: 29.8 µM (active)
- Potency [8]: inactive
- Potency [3]: inactive
- max activation [5]: -6.14%
- Potency [6]: 25.1 µM (active)
- Potency [4]: 1.74 µM (active)

Compound: CCCCCCCCS(=O)C(C)Cc1ccc2c(c1)OCO2 (stereo not drawn)
- Potency [1]: inactive
- Potency [8]: inactive
- Potency [9]: 69.9 µM (active)
- Potency [3]: 19.7 µM (active)
- Potency [4]: 64.6 µM (active)

Compound: N/C(=N\N=C\c1ccc(Cl)cc1)N/N=C/c1ccc(Cl)cc1
- Potency [1]: inactive
- Potency [8]: inactive
- Potency [3]: 11.9 µM (active)
- max activation [5]: -3.26%
- Potency [6]: inactive
- Potency [7]: inactive

Compound: C[C@@H]1C[C@H]2[C@@H]3CCC4=CC(=O)C=C[C@]4(C)[C@@]3(Cl)[C@@H](O)C[C@]2(C)[C@@]1(OC(=O)c1ccco1)C(=O)CCl
- Potency [2]: 23.7 µM (active)
- Potency [3]: 26.6 µM (active)
- Potency [5]: 2 µM (active)
- Potency [6]: inactive
- Potency [7]: 4.47 µM (active)
- Potency [4]: 3.89 µM (active)

Compound: CCN(CC)CCCC(C)Nc1c2ccc(Cl)cc2nc2ccc(OC)cc12 (stereo not drawn)
- Potency [1]: 29.8 µM (active)
- Potency [3]: 5.96 µM (active)
- Potency [6]: inactive
- Potency [7]: inactive
